Screen size: about 13,000 compounds; about 3,200 (25%) showed an effect of 50% or more. The list shows a part of the results. Peptide text beside a SMILES is read from it. * marks the point of attachment. Boc = CC(C)(C)OC(=O)*
tested on: P. falciparum stage V gametocytes; design: BacTiter-Glo ATP luminescence viability of purified stage V gametocytes in 384-well plates, per cent inhibition versus DMSO; conditions: 48 h, 5 µM; inhibitor

Row | SMILES | % Inhibition
1 | CN(c1cc(NC(=O)c2ccc(F)cc2)ccn1)C1CCN(Cc2cccc(C#N)c2)CC1 [TCMDC-134975] | 15.95%
2 | COc1cccc(C(=O)OC2=C3CCC(=O)C3(C)CCC2=O)c1 (stereo not shown) [TCMDC-131633] | 39.81%
3 | O=c1cc(NCCCNCc2scc3c(Cl)cc(C(F)(F)F)nc23)[nH]c2ccccc12 [TCMDC-141146] | 31.07%
4 | CCOc1c(Br)cc(Cl)cc1CNCCCNc1nc2ccccc2[nH]1 [TCMDC-140106] | 5.667%
5 | CN1CCCC(CN2CCN(Cc3cccc(-c4ccc(-c5nc6ccc(C(F)(F)F)cc6[nH]5)cc4)c3)CC2)C1 (stereo not drawn) [TCMDC-133882] | 68.4%
6 | COCCNCc1ncsc1-c1ccc2c(Nc3cc(O)ccc3C)ccnc2c1 [TCMDC-138465] | -33.69%
7 | CC(=O)Nc1ccc(CN2CCC(N(C)c3cc(NC(=O)c4cccs4)ccn3)CC2)cc1 [TCMDC-134971] | -6.674%
8 | CC[C@H]1CN2CC[C@@H]1C[C@H]2[C@H](O)c1cc(-c2ccc(F)cc2)nc2ccc(O)cc12 [TCMDC-141378] | 55.28%
9 | CC1CCCN(C(=O)c2cc(-c3ccccn3)nc3c(Cl)cccc23)C1 (stereo not shown) [TCMDC-125218] | 20.47%
10 | O=C(Nc1cc(F)c(F)c(-c2cccnc2)c1)N1CCc2cc(Cl)c(Cl)cc21 [TCMDC-139065] | 25.18%
11 | COc1ccc(Cn2ccc3c4c(N)nc(N)nc4ccc32)cc1 [TCMDC-139862] | 105.9%
12 | COc1ccc(-c2ccc(NC(=O)c3ccc(F)cc3)cc2)cc1CN1CCCN(C)CC1 [TCMDC-132514] | 15.06%
13 | O=C(C=Cc1ccc(Cl)c(Cl)c1)NCCCCCN1CCCC(CCCNS(=O)(=O)c2ccc(Br)cc2)C1 (stereo not shown) [TCMDC-139592] | 37.84%
14 | O=[N+]([O-])c1ccc(CNCCCCCCNCc2ccc([N+](=O)[O-])c3ccccc23)c2ccccc12 [TCMDC-137830] | 10.64%
15 | O=C(NCCCCN1CCN(c2cccc3c2CCCC3)CC1)c1ccc(NC(=O)c2ccc(Cl)cc2)cc1 [TCMDC-138513] | -3.326%
16 | Cc1cc(OCCCN2CCCCC2)ccc1NC(=O)COc1ccc(Cl)cc1C(=O)c1cc(Cl)cc(C#N)c1 [TCMDC-134725] | 48.49%
17 | Clc1cc(Cl)c2c(c1)C(NCCCNc1nc3ccccc3[nH]1)CCO2 (stereo not shown) [TCMDC-139802] | -25.37%
18 | CCCc1ccc(NC(=O)c2cccc(CN3CCCN(Cc4cccc(C#N)c4)CC3)c2)cc1 [TCMDC-135977] | -19.91%
19 | COc1ccc2nccc([C@@H](O)CN3CCC(NC(=O)c4[nH]c5ccccc5c4-c4ccccc4)CC3)c2c1 [TCMDC-141034] | -42.03%
20 | O=C(NCCN1CCCC1)c1cc(-c2ccc(Cl)c(O)c2)c(-c2ccncc2)o1 [TCMDC-135295] | 13.58%
21 | Cc1ccc2nc(-c3ccccc3)cc(NN=Cc3cccnc3)c2c1 [TCMDC-142053] | -1.228%
22 | c1cc(C2=N[C@H]3CCCC[C@@H]3N2)ccc1OCCCOc1ccc(C2=N[C@@H]3CCCC[C@H]3N2)cc1 [TCMDC-137803] | 109.5%
23 | C/C=C1\CN2CC[C@H]1C[C@@H]2[C@@H](O)c1ccnc2ccc(O)cc12 [TCMDC-138273] | 7.487%

Row | SMILES | % Inhibition
24 | O=C(Nc1ccc(F)c(Cl)c1)c1cc([N+](=O)[O-])cc2cn[nH]c12 [TCMDC-123694] | -9.121%
25 | O=[N+]([O-])c1ccc(Nc2nc(NCc3ccccc3)nc(N/N=C/c3ccccc3[N+](=O)[O-])n2)cc1 [TCMDC-124208] | 9.563%
26 | CC(CCc1ccccc1)NCC(O)c1cccc([N+](=O)[O-])c1 (stereo not shown) [TCMDC-125728] | -0.1444%
27 | CCc1nc(N)nc(N)c1-c1ccc(C(C)(C)C)cc1 [TCMDC-137367] | 5.64%
28 | CCN(CC)CCN(Cc1ccc(-c2ccc(C(F)(F)F)cc2)cc1)C(=O)Cn1c(CCc2cc(F)c(F)cc2F)nc(=O)c2ccccc21 [TCMDC-140949] | 56.5%
29 | CCCC1(NC[C@@H](O)[C@H](Cc2ccccc2)NC(=O)c2cc(NCC)cc(N3CCCCS3(=O)=O)c2)CCCCC1 [TCMDC-135262] | 28.65%
30 | CC(C)COc1ccc(Cl)cc1Cc1nc(-c2nc3ccc(CN(C)C)cc3[nH]2)co1 [TCMDC-136809] | -8.138%
31 | c1ccc(CNc2nc(NCCc3cnc[nH]3)nc(NCc3cccc4ccccc34)n2)cc1 [TCMDC-139737] | 1.176%
32 | CC(C)CN(c1nc(C(=O)NNC(=O)[C@H](CC2CC2)NC(=O)c2cc3cc(OCCN(C)C)ccc3o2)cs1)C1CC1 [TCMDC-139231] | -13.37%
33 | O=C(Nc1ccc(OC2CCN(Cc3ccsc3)C2)c(Cl)c1)c1ccsc1 (stereo not shown) [TCMDC-133947] | 1.522%
34 | CN(C)Cc1ccc(O)c(-c2ccc(C(C)(C)C)cc2)n1 [TCMDC-124147] | 10.19%
35 | Cc1cnccc1/C=C/c1cccc(OCCN2CCc3ccc(S(C)(=O)=O)cc3CC2)c1 [TCMDC-135875] | 13.2%
36 | CC(=O)Oc1c(C2CCN(CCCCNC(=O)c3ccc(NC(=O)c4ccc(Cl)cc4)cc3)CC2)ccc2ccccc12 [TCMDC-138657] | 89.12%
37 | COc1ccc(CCNCc2ccc3nc(N)cc(C)c3c2)cc1 [TCMDC-138093] | 96.45%
38 | COc1ccc2nc3cc(Cl)ccc3c(Nc3ccc(Oc4ccc(Nc5c6ccc(Cl)cc6nc6ccc(OC)cc56)cc4)cc3)c2c1.Cl [TCMDC-137674] | -12.74%
39 | COc1cccc(CN2CCC(CCOC(c3ccccc3)c3ccccc3)CC2)c1O [TCMDC-136041] | -8.929%
40 | O=C(NCC1CN(Cc2ccc(N3CCCC3)o2)CCCO1)c1ccc2c(c1)OCO2 (stereo not shown) [TCMDC-134852] | -25.48%
41 | COc1ccccc1-c1csc(C(=O)NC2CCCCN(Cc3ccc(C(C)(C)C)cc3)C2)c1 (stereo not shown) [TCMDC-134516] | 70.05%
42 | O=C(NC1CCN(Cc2cccc(C(F)(F)F)c2)CC1)c1ccc(-c2cccc(C(F)(F)F)c2)s1 [TCMDC-134363] | 23.99%
43 | O=C(Nc1cccc(CCNCc2ccccc2)c1)Nc1cccc2ccccc12 [TCMDC-141912] | -6.517%
44 | CN1CCN(CCCN(Cc2ccc(-c3cccc(CNCc4ccc5c(c4)OCO5)c3)cc2)C(=O)CCC2CCCC2)CC1 [TCMDC-140751] | 61.11%
45 | CCN(CC)CCN(Cc1ccc(-c2ccc(C(F)(F)F)cc2)cc1)C(=O)Cn1c(CCc2ccc(F)c(F)c2F)nc(=O)c2ccccc21 [TCMDC-140952] | 68.69%
46 | CCOC(=O)c1cccc(NC(=O)Nc2cc(C)nc3ccccc23)c1 [TCMDC-138957] | -2.163%

Row | SMILES | % Inhibition
47 | COc1ccc(CC(=O)NC(CCCN2CCC3(CC2)OCc2ccccc23)c2ccc(Cl)c(Cl)c2)cc1 (stereo not drawn) [TCMDC-141898] | -52.62%
48 | CCCCc1cc(NCc2ccncc2)nc(Nc2cccc(OC)c2)n1 [TCMDC-133999] | -9.372%
49 | CN(Cc1cccc(C#N)c1)C1CCN(c2cc(NC(=O)c3cccc(F)c3)ccn2)CC1 [TCMDC-134972] | 21.14%
50 | CC1(C)[C@H]2CC[C@@H](CNc3nc(NCCc4cnc[nH]4)nc(Nc4ccc5c(c4)OCO5)n3)[C@@H]1C2 [TCMDC-139738] | -17.51%
51 | CC(=O)N1CCC(C(=O)Nc2ccc(-c3cccc(-c4nc5c(C)cccc5[nH]4)c3)cc2)CC1 [TCMDC-132167] | -9.717%
52 | Nc1ncc(-c2ccc3nccc(-c4ccncc4)c3c2)cc1S(=O)(=O)N1CCOCC1 [TCMDC-134180] | 94.06%
53 | Cc1nn(CCOC(=O)NC(NCC2COc3ccccc3O2)C(Cl)(Cl)Cl)cc1[N+](=O)[O-] (stereo not drawn) [TCMDC-124139] | 72.15%
54 | O=C(Nc1ccc2c(c1)OCCO2)c1cc(-c2cccnc2)nc2ccc(Cl)cc12 [TCMDC-124362] | -23.33%
55 | CCCCc1cc(NCC)nc(Nc2ccc(OC)cc2)n1 [TCMDC-133991] | -52.54%
56 | COC(=O)CC[C@H](NC(=O)[C@H](C)NC(=O)OC(C)(C)C)C(=O)OC [TCMDC-131388] (Boc-Ala-Glu(OMe)-OMe) | -20.52%
57 | COc1ccc2cc(C(C)NC3CCN(c4cccc(NC(=O)c5ccncc5)c4)CC3)ccc2c1 (stereo not drawn) [TCMDC-124668] | -18.92%
58 | CC1(C)CCCN(Cc2c(O)ccc3c(=O)c(-c4nc5ccccc5s4)c(N)oc23)C1 [TCMDC-124009] | -3.964%
59 | COc1ccc(NC(=O)c2cc(-c3ccc(NC(C)=O)cc3)cnc2N)cc1 [TCMDC-135658] | 32%
60 | COc1ccc(NC(=O)[C@H](Cc2ccccc2)Nc2cc(C)nc(Nc3ccccc3)n2)cc1 [TCMDC-134733] | -3.042%
61 | CCN(CC)CCCN(Cc1ccc(-c2ccc(C(F)(F)F)cc2)cc1)C(=O)Cn1c(SCc2cccc(F)c2F)cc(=O)c2ccccc21 [TCMDC-141175] | 139.9%
62 | COc1ccc2nccc(NC(=O)C3CCC(NCc4ccc5c(c4)NC(=O)CS5)CC3)c2c1 (stereo not drawn) [TCMDC-141228] | 28.37%
63 | O=C(/C=C/c1ccc(Cl)c(Cl)c1)NCCCCCCN1CCN(C(=O)Nc2ccc(Cl)c(C(F)(F)F)c2)CC1 [TCMDC-135836] | -47.93%
64 | NCC1(c2nc(-c3ccc(Cl)c(O)c3)c(-c3ccncc3)[nH]2)CCCCC1 [TCMDC-141154] | 57.41%
65 | O=C(N[C@@H](Cc1ccccc1)C(=O)NCc1cccc2ccccc12)c1ccc(O)c(-c2ccc(Cl)c(Cl)c2)c1 [TCMDC-140877] | 23.34%
66 | Cc1cnc(Nc2cccc(CCN3CCOCC3)c2)nc1NC(C)C [TCMDC-133533] | 57.17%
67 | CCOc1ccc(C(=O)Nc2cc3c(c(C(F)(F)F)c2)CCNC3)cc1Cl [TCMDC-139751] | 25.29%

Source: publication PMC4552634, “A New Set of Chemical Starting Points with Plasmodium falciparum Transmission-Blocking Potential for Antimalarial Drug Discovery” (PLoS ONE, 2015)
